Source: the supplement of paper PMC10849652
Targets with a hit are over-represented here; the source holds about 7,900 in all. About 0.6% of all pairs of compound and target were hits.

How the values were obtained:
Assay in all cases: log2 fold change, soluble protein after heating vs DMSO (PISA); higher = thermal stabilisation; K562 cells, 10 uM, 30 min; active = over 0.2 and 3.5 SD of the protein, either way, in both replicates (recomputed)
[1] = compound: C#Cc1cccc(Nc2ncnc3cc(OCCOC)c(OCCOC)cc23)c1 [erlotinib]
Method in brief: (§1)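 Aliquots of K562 cells (2×10^6 cells/mL) treated with 10 μM compound for 30 min were heated for 3 min over 48°C-58°C. After pooling and extraction in PBS with 0.5% NP-40 at 4°C, soluble protein from a 21,000xg, 90 min spin was quantified by TMTpro 16plex LC-MS/MS with channel sums equalised. Thermal stability is expressed against control samples, from duplicates, as a log2 fold change.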

[2] = compound: C/C(=N\NC(=O)C1=CC(=CC=C1)S(=O)(=O)N2CCOCC2)/C3=C(C=CC(=C3)Cl)O
Method in brief: as §1

[3] = compound: C1=CC(=C(C=C1Cl)C2=NC3=NC=CN=C3C(=N2)NC4=CC=NC=C4)F
Method in brief: as §1

[4] = compound: C1=CC(=CC=C1C2=NC3=C(N2)C=C(C=C3)C(=O)N)OC4=CC=C(C=C4)Cl
Method in brief: as §1

[5] = compound: C1=CC2=C(C=CC(=C2)/C=C\3/C(=O)NC(=NCC4=CC=CS4)S3)N=C1
Method in brief: as §1

[6] = compound: C1=CC2=NC=CN=C2C=C1/C=C/3\C(=O)NC(=O)S3
Method in brief: as §1

[7] = compound: C1=CC=C(C=C1)C2=NC(=C(N2)C3=CC=NC=C3)C4=CC(=C(C=C4)Cl)O
Method in brief: as §1

[8] = compound: C1=CC=C2C(=C1)C3=NNC4=CC=CC(=C43)C2=O
Method in brief: as §1

[9] = compound: C1CCN(C1)C(=O)NC2=CC=CC(=C2)NC3=NC=C(C(=N3)NCCC4=CN=CN4)Br
Method in brief: as §1

[10] = compound: C1CN(CCC1(CC2=CC=C(C=C2)Cl)N)C3=NC=NC4=C3C=CN4
Method in brief: as §1

[11] = compound: C1COCCN1CCN2C3=CC=CC=C3N=C2NC(=O)C4=CC(=CC=C4)[N+](=O)[O-] [IRAK-1-4 Inhibitor I]
Method in brief: as §1

[12] = compound: C=CC(=O)N1CCC[C@@H](n2nc(-c3ccc(Oc4ccccc4)cc3)c3c(N)ncnc32)C1 [ibrutinib]
Method in brief: as §1

[13] = compound: CC(=O)c1cnc2ccc(-c3cc(Cl)c(O)c(Cl)c3)nc2c1N[C@H]1CC[C@H](CN(C)C)CC1
Method in brief: as §1

[14] = compound: CC(C)(C)Cn1c(N)nc2ccc(-c3[nH]c(C(C)(C)C)nc3-c3ccc(F)cc3)nc21 [ralimetinib]
Method in brief: as §1

[15] = compound: CC(C)(O)CC(=O)NCCn1ccc2ncnc(Nc3ccc(Oc4cccc(C(F)(F)F)c4)c(Cl)c3)c21
Method in brief: as §1

[16] = compound: CC(C)C1=C2N=C(C=C(N2N=C1)NCC3=CC=CC=C3)NCCCCCCN
Method in brief: as §1

[17] = compound: CC(C)C[C@@H](C=O)NC(=O)[C@H](CC(C)C)NC(=O)[C@H](CC(C)C)NC(=O)OCc1ccccc1
Method in brief: as §1

[18] = compound: CC(C)N(C[C@H]1O[C@@H](n2cnc3c(N)ncnc32)[C@H](O)[C@@H]1O)[C@H]1C[C@@H](CCc2nc3cc(C(C)(C)C)ccc3[nH]2)C1 [pinometostat]
Method in brief: as §1

[19] = compound: CC1=C(C2=C(C=C1)C(=O)C3=CC=CC=C3N2CCCN)C
Method in brief: as §1

[20] = compound: CC1=C(C(CC(=O)N1)C2=CC=C(C=C2)C(F)(F)F)C(=O)NC3=C(C=C4C(=C3)C=NN4)F
Method in brief: as §1

Measured: log2 fold change

CDK8 (UniProt P49336)
inactive: [1] -0.098 | [2] -0.094 | [3] -0.161 | [4] 0.028 | [5] -0.023 | [6] 0.102 | [7] -0.087 | [8] 0.287 | [9] -0.044 | [10] 0.034 | [11] 0.006 | [12] -0.011 | [14] -0.174 | [15] -0.15 | [16] -0.067 | [17] 0.096 | [18] -0.057 | [19] -0.005
active: [13] 0.487

CASC3 (UniProt O15234)
active: [13] 0.582
inactive: [1] -0.084 | [2] -0.166 | [3] -0.066 | [4] 0.068 | [5] 0 | [6] -0.047 | [7] 0.023 | [8] -0.29 | [9] 0.089 | [10] 0.022 | [11] -0.014 | [12] 0.1 | [14] 0.07 | [15] -0.023 | [16] 0.411 | [17] -0.036 | [18] -0.005 | [20] 0.012 | [19] 0.206

C1D (UniProt Q13901)
inactive: [1] 0.022 | [2] -0.078 | [3] -0.01 | [4] -0.011 | [5] -0.246 | [6] 0.068 | [7] -0.071 | [8] -0.044 | [9] -0.019 | [10] -0.1 | [11] 0.013 | [12] -0.041 | [13] -0.081 | [14] 0.016 | [15] -0.047 | [16] 0.072 | [17] 0.055 | [18] -0.081 | [20] 0.084 | [19] -0.004

CS (UniProt O75390)
Sequence of UniProt O75390 (O75390 whole entry, looked up): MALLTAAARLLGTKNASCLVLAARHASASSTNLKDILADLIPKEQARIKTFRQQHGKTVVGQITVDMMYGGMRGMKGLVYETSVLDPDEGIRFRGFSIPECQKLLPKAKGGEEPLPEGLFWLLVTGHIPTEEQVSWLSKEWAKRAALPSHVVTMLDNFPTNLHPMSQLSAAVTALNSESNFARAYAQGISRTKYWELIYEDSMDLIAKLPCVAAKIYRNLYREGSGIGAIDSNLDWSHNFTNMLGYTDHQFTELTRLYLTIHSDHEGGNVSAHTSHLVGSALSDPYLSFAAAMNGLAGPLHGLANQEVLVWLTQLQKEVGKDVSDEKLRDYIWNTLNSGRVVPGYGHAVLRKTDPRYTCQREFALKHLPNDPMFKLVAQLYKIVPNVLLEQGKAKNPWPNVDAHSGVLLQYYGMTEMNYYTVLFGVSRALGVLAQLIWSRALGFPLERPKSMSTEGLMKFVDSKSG
inactive: [1] 0.028 | [2] 0.035 | [3] 0.033 | [4] 0.002 | [5] 0.051 | [6] -0.009 | [7] 0.072 | [8] -0.064 | [9] -0.015 | [10] 0.035 | [11] 0.02 | [12] -0.004 | [13] 0.002 | [14] -0.04 | [15] -0.178 | [16] -0.148 | [17] -0.069 | [18] -0.05 | [20] 0.02 | [19] 0.008

CLUH (UniProt O75153)
Sequence of UniProt O75153 (O75153 whole entry, looked up): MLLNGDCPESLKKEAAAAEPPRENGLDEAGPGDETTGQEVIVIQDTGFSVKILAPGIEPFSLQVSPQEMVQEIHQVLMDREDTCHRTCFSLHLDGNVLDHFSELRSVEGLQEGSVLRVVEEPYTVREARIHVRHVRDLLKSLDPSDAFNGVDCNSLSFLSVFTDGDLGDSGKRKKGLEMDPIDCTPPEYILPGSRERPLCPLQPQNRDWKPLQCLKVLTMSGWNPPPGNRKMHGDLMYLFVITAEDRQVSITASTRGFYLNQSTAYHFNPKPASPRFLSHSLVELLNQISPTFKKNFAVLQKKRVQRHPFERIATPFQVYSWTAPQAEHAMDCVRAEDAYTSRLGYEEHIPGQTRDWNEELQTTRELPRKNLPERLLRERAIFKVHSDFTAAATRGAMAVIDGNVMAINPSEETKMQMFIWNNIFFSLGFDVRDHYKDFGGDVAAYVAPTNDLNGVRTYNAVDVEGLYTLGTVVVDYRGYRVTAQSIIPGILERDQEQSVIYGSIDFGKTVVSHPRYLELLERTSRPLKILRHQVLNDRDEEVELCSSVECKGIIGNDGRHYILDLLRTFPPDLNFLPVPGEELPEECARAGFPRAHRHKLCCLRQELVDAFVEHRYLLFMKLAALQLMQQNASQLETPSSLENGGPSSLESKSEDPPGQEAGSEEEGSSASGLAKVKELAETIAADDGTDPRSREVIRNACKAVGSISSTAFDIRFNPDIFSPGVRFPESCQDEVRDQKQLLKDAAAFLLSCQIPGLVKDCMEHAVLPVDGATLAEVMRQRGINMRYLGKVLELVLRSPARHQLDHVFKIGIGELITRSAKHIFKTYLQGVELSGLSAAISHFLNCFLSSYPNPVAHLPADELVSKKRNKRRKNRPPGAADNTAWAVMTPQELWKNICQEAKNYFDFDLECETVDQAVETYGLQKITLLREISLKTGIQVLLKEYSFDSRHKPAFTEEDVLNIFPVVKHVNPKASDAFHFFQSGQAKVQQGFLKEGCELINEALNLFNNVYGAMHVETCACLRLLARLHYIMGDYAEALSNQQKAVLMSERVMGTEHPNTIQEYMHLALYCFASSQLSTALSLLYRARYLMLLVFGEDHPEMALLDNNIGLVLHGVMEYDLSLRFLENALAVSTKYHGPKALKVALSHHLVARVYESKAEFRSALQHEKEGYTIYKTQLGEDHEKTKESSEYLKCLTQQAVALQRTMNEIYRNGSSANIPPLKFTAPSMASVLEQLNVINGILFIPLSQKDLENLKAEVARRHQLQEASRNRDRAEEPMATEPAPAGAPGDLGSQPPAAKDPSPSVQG
active: [6] 0.324 | [13] 0.467
inactive: [1] 0.08 | [2] 0 | [3] 0.318 | [4] -0.042 | [5] 0.137 | [7] 0.03 | [8] 0.058 | [9] -0.043 | [10] -0.027 | [11] 0.107 | [14] 0.028 | [15] -0.048 | [16] -0.179 | [17] -0.009 | [18] 0.045 | [20] -0.094 | [19] 0.095

CBR1 (UniProt P16152)
inactive: [1] 0.011 | [2] 0.066 | [3] 0.115 | [4] 0.008 | [5] -0.009 | [6] 0.028 | [7] 0.186 | [8] -0.038 | [9] -0.027 | [10] 0.057 | [11] 0.023 | [12] 0.009 | [13] 0.031 | [14] 0.097 | [15] -0.007 | [16] 0.061 | [17] -0.088 | [18] -0.035 | [20] -0.009 | [19] 0.028

CDK1 (UniProt P06493)
active: [13] -0.401
inactive: [1] 0.045 | [2] 0.06 | [3] 0.021 | [4] 0.003 | [5] -0.054 | [6] 0.018 | [7] 0.003 | [8] -0.003 | [9] 0.007 | [10] -0.009 | [11] 0 | [12] -0.046 | [14] -0.031 | [15] -0.051 | [16] -0.02 | [17] 0.051 | [18] 0 | [20] 0.012 | [19] -0.021

CLPP (UniProt Q16740)
Sequence of UniProt Q16740 (Q16740 whole entry, looked up): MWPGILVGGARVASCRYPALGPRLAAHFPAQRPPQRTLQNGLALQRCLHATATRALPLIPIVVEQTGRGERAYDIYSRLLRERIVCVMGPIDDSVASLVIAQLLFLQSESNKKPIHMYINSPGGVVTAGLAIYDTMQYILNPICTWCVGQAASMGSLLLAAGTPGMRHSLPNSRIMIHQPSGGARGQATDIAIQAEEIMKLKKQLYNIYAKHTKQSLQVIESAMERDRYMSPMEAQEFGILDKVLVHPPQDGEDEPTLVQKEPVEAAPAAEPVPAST
inactive: [1] -0.025 | [2] 0.013 | [3] -0.069 | [4] 0.037 | [5] 0.042 | [6] 0.003 | [7] 0.023 | [8] 0.035 | [9] -0.028 | [10] 0.022 | [11] -0.023 | [13] 0.022 | [14] -0.012 | [15] 0.017 | [16] 0.097 | [17] -0.008 | [18] -0.094 | [20] -0.011 | [19] 0.079

CLTB (UniProt P09497)
inactive: [1] 0.106 | [2] -0.042 | [3] 0.038 | [4] -0.05 | [5] -0.02 | [6] 0.039 | [7] 0.069 | [8] 0.028 | [9] 0.008 | [10] 0.023 | [11] 0.053 | [13] 0.089 | [14] 0.061 | [15] -0.021 | [16] 0.024 | [17] -0.067 | [18] -0.07 | [20] 0 | [19] -0.007

CLSPN (UniProt Q9HAW4)
active: [19] -0.541
inactive: [1] -0.09 | [2] -0.022 | [3] -0.024 | [4] 0.02 | [5] -0.035 | [6] 0.032 | [7] -0.062 | [8] -0.027 | [9] -0.083 | [10] 0.033 | [11] 0.028 | [13] -0.04 | [14] -0.033 | [15] 0.038 | [16] -0.062 | [17] 0.124 | [18] -0.018 | [20] 0.009

C15orf41 (UniProt Q9Y2V0)
Sequence of UniProt Q9Y2V0 (Q9Y2V0 whole entry, looked up): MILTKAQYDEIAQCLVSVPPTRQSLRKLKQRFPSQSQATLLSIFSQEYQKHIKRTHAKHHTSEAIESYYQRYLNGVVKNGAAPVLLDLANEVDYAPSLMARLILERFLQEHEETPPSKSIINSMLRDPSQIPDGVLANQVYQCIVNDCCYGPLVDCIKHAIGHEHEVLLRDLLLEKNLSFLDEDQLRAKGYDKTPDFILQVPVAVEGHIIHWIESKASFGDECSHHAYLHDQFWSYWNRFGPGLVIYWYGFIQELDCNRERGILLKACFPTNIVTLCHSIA
inactive: [1] 0.02 | [2] 0.017 | [3] 0.002 | [4] -0.033 | [5] -0.018 | [7] 0.001 | [8] -0.098 | [9] 0.115 | [10] 0.075 | [11] 0.105 | [13] 0.062 | [14] 0.004 | [15] -0.103 | [16] -0.17 | [17] 0.11 | [18] 0.027 | [19] -0.117

CDK17 isoform 2 (UniProt Q00537)
inactive: [1] 0.086 | [2] 0.008 | [3] 0.059 | [4] -0.075 | [5] -0.123 | [6] -0.081 | [8] 0.064 | [11] 0.101 | [12] 0.003 | [13] 0.258 | [15] -0.069 | [16] 0.078 | [18] 0.037

CLCN7 (UniProt P51798)
Sequence of UniProt P51798 (P51798 whole entry, looked up): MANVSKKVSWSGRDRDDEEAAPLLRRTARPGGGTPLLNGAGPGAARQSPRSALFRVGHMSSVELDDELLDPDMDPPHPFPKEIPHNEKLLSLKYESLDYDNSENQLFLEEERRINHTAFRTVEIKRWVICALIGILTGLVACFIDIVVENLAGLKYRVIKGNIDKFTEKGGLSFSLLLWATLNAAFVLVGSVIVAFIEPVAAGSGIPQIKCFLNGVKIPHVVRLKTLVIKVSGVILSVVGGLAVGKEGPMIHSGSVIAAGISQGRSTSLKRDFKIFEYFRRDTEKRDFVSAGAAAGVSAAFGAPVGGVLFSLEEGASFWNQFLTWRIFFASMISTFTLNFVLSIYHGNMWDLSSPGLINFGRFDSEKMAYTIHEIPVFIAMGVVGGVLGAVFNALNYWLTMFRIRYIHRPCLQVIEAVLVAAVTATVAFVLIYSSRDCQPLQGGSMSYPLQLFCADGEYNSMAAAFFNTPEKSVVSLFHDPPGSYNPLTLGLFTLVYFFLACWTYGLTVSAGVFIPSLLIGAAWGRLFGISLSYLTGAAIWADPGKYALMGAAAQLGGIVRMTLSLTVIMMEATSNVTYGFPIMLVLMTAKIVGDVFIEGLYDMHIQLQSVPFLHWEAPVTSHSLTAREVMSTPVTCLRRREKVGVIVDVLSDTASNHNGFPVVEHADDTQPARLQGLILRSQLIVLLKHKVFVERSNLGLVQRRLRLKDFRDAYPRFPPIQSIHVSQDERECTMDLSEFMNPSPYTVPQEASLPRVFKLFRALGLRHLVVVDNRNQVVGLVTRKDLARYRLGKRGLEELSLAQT
active: [16] -0.91
inactive: [1] 0.079 | [2] 0.047 | [3] 0.075 | [4] -0.008 | [5] 0.023 | [6] 0.063 | [7] 0.076 | [8] -0.05 | [9] 0.016 | [10] 0.001 | [11] -0.01 | [13] -0.005 | [14] -0.055 | [15] -0.08 | [17] 0 | [18] -0.051 | [20] 0.04 | [19] -0.092

CDK5 (UniProt Q00535)
inactive: [1] -0.02 | [2] -0.009 | [3] 0.041 | [4] -0.008 | [5] -0.014 | [6] 0.052 | [7] -0.02 | [9] 0.017 | [10] 0.038 | [11] 0.008 | [12] -0.009 | [13] 0.038 | [14] 0.032 | [15] -0.07 | [16] -0.021 | [17] 0.043 | [18] 0.024 | [20] 0.038 | [19] 0.028

CLINT1 isoform 3 (UniProt Q14677)
inactive: [1] 0.016 | [2] -0.134 | [3] -0.097 | [4] -0.036 | [5] 0.026 | [6] 0.05 | [7] -0.03 | [8] -0.042 | [9] -0.044 | [10] 0.042 | [13] 0.135 | [14] 0.139 | [15] 0.102 | [16] 0.103 | [17] 0.04 | [18] 0.047 | [20] -0.002 | [19] 0.022

CLASP2 (UniProt O75122)
Sequence of UniProt O75122 (O75122 whole entry, looked up): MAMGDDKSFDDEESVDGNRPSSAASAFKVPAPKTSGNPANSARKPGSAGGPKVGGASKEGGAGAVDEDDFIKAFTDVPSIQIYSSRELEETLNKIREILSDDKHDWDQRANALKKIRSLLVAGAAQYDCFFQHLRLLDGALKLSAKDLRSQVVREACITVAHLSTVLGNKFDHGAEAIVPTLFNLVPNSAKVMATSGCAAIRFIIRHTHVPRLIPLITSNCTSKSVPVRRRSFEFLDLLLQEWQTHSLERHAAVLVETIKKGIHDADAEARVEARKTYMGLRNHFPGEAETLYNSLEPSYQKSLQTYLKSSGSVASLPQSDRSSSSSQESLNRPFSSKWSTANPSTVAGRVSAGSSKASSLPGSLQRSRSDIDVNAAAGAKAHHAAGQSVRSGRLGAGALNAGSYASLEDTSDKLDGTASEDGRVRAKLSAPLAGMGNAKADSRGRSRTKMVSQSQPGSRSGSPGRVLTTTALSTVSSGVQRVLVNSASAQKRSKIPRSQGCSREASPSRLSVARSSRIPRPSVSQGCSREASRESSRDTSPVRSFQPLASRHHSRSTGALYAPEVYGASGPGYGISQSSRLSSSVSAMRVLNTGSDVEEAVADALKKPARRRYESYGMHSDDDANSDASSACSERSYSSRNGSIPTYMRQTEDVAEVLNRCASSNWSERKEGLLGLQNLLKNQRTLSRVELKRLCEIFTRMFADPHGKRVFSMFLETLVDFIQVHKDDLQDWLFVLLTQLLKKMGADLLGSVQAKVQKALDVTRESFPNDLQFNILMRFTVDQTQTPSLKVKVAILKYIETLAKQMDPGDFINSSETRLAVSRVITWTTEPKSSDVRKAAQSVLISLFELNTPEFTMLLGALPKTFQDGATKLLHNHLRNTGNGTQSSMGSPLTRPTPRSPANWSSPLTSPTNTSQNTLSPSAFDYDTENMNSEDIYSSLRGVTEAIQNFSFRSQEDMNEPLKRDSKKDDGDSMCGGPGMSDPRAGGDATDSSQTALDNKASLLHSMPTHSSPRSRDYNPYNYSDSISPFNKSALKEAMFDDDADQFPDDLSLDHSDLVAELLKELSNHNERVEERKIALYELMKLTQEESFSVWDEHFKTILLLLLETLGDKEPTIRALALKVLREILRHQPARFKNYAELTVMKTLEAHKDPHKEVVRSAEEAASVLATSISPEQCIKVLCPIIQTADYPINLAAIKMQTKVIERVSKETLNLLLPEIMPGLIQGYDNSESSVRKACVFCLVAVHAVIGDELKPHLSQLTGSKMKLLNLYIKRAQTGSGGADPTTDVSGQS
inactive: [1] 0.089 | [2] -0.078 | [4] 0.082 | [5] -0.211 | [6] 0.133 | [7] 0.286 | [8] -0.106 | [11] 0.027 | [13] -0.852 | [14] -0.067 | [16] 0.086 | [17] 0.161 | [18] 0.057 | [20] 0.116

CORO2A (UniProt Q92828)
Sequence of UniProt Q92828 (Q92828 whole entry, looked up): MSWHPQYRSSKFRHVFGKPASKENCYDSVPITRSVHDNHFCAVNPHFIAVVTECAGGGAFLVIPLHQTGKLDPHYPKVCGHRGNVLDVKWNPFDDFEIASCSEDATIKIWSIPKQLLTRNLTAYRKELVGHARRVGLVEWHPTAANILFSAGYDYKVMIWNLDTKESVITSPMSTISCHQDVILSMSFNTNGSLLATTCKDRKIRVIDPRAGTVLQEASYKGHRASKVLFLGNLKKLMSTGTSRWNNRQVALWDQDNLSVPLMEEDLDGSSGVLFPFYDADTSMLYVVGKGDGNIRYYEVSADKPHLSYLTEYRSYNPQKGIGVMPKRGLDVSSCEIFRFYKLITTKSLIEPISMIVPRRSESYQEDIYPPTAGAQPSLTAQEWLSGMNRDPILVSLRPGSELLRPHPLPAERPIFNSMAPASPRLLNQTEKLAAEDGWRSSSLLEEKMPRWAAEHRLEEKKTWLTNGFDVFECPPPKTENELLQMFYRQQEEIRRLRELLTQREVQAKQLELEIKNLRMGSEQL
inactive: [1] -0.035 | [2] 0.064 | [4] -0.011 | [5] -0.001 | [6] 0.127 | [7] 0.138 | [8] -0.042 | [9] 0.034 | [10] 0.031 | [12] -0.068 | [13] -0.022 | [14] 0.019 | [16] -0.088 | [17] 0.21 | [20] 0.008 | [19] 0.01
